Assay outcomes deposited in PubChem by several laboratories.
An excerpt weighted towards active compounds, which were near 3.5% of everything screened.
CHRM1 PAM – positive allosteric modulators of human M1 muscarinic receptor; CHO-K1 hM1, Fluo-8 calcium fluorescence, ACh EC20; 0% = ACh EC20, 100% = maximal ACh; activation, % at 3 µM; actives 0.088% (n = 360,000); in the data active = activation above about 19%, passing the limit was not always enough
Target sequence (P11229 whole entry, looked up): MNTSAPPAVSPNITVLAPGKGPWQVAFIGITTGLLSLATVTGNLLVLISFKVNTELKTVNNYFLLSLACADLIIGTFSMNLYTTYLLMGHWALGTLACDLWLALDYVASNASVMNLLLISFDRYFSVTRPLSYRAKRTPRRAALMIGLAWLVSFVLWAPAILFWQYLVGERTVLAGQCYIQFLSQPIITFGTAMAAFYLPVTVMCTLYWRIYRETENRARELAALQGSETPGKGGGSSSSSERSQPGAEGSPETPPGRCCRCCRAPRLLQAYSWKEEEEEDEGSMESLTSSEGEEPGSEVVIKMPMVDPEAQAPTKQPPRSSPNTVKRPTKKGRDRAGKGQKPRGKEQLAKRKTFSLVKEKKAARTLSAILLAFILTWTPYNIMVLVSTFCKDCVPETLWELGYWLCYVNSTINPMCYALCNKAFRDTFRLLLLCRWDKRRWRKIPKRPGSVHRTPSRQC
Myeloid diff 2 – promotes myeloid progenitor differentiation; ER-HoxA9 myeloid progenitors, lysozyme-GFP differentiation, flow cytometry; calls only at 10 µM; actives 1% (n = 360,000);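 active = normalized GFP-positive differentiation at or above the plate's own cutoff, the solvent-only control mean plus 3 SD; inconclusive = no clear call, values can overlap the other calls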;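 also: cells exposed to compound for four days before flow analysis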
M1 antag – human CHRM1 antagonism. P11229. CHO-K1 hM1, Fluo-8 calcium fluorescence, ACh EC80 antagonist. inhibition, % at 3 µM. actives 1.3% (n = 360,000). AID 588852;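 active = percent inhibition above its own plate's cutoff, namely the mean of that plate's compound wells plus 3 SD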;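 also: peak over basal fluorescence ratio during 140 s after agonist addition; 0% = ACh EC80 plus DMSO and 100% = DMSO alone without agonist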
ATG4B inh – blocks human ATG4B protease cleavage of LC3 substrate; Q9Y4P1; ATG4B cleavage of LC3-PLA2, NBD-HPC fluorescence, 1 h; inhibition, % at 8.33 µM; actives 0.51% (n = 340,000); in the data active = inhibition above about 40%
M1 ag – human M1 muscarinic receptor agonism. CHO-K1 hM1, Fluo-8 calcium fluorescence, agonist mode; 0% DMSO, 100% acetylcholine EC100. P11229. activation, % at 3 µM. actives 0.33% (n = 360,000);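 active = activation above the run's mean compound activation plus 3 SD, cut at about 16% in these data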;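 also: peak over basal fluorescence ratio within a 140 s kinetic read after compound addition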
SKN-1 inh – blocks SKN-1 activity in C. elegans; C. elegans VP596 Pgst-4::GFP/RFP ratio, acrylamide-induced, 24 h; inhibition, % at 21.8 µM; actives 0.49% (n = 360,000);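 active = interference check ratio from 0.5 to 1.5 plus GFP to RFP signal ratio inhibition reaching or exceeding a fixed threshold, cut at about 30% in these data, passing the limit was not always enough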
Starred values were filed as active, the others as inactive; i = inactive; ? = inconclusive; / = not tested or not shown; + = active, no number; ! = repeats disagree.

SMILES	CHRM1 PAM	Myeloid diff 2	M1 antag	ATG4B inh	M1 ag	SKN-1 inh
Cn1c(Cn2cnc3ccccc32)nc2ccccc21	-1	i	-2	0	-1	-8
CCOc1ccc(-c2nc(N)ncc2Oc2cccc(OC)c2)c(O)c1	-4	i	7	-4	-4	37*
CCCN(CC(=O)Nc1ccccc1OC)C(=O)CN1C(=O)NC(C)(C)C1=O	-6	i	6	/	-2	12
Cc1ccc(C)c(S(=O)(=O)NCCC(=O)N2CCCC(C(N)=O)C2)c1 (stereo not drawn)	9	i	-6	4	-5	-2
O=C(OCC(=O)N1CCN(c2ccccc2)CC1)c1cc(Cl)ccc1[N+](=O)[O-]	0	i	0	-2	-3	7
C=CCn1c(SCC(=O)c2cccs2)nc2sc(C)c(C)c2c1=O	-1	+	-4	1	-6	1
Cc1ccc(C)c(Cn2nc3c4ccccc4n(Cc4ccccc4)cc-3c2=O)c1	-7	i	62*	32	64*	12
N#CCc1nn2c(-c3ccccc3)ccnc2c1C#N	4	i	-7	2	-3	43*
Cc1ccc(NS(=O)(=O)c2ccc(C(=O)N3CCCC(C(F)(F)F)C3)cc2)cc1 (stereo not drawn)	-6	i	17	-14	45*	-6
CCOC(=O)C1CCN(C(=O)Cn2c(=O)oc3cc(S(=O)(=O)N4CCCC4)ccc32)CC1	8	i	-4	-3	-3	0
CC(C)(C)OC(=O)CNC(=O)c1[nH]cnc1C(=O)NCC(=O)OCc1ccccc1	-16	?	35*	-9	-2	14
CC(=O)Nc1ccc(NC(=O)C2Cc3c(-c4ccc5c(c4)OCO5)ccnc3O2)cc1 (stereo not drawn)	-1	i	3	/	-3	2
CCOc1cc(CN2CCCC(C(=O)c3cccc(C(F)(F)F)c3)C2)ccc1O (stereo not drawn)	-22	i	32*	-12	-8	-8
COC(=O)C1CCCCN1C(=O)c1cc(COc2cccc3cnccc23)on1 (stereo not drawn)	-15	i	43*	/	1	-4
CC(C)(C)OC(=O)NCCCC[C@H](NC(=O)c1nc[nH]c1C(=O)N[C@@H](CCCCNC(=O)OC(C)(C)C)C(=O)OC(C)(C)C)C(=O)OC(C)(C)C	-5	?	17	-11	-2	9
CC(=O)c1cccc(NC(=S)NC(=O)Cc2ccc(Cl)cc2)c1	12	i	-3	-9	21*	7
Clc1cccc(CSc2nnc(-c3ccccn3)n2Cc2ccco2)c1	2	i	3	34	-3	5
Cc1ccc(CNC(=O)CN(C)S(=O)(=O)c2cnc[nH]2)cc1	-2	i	4	5	-2	9
O=C(CCn1ccc2cc(S(=O)(=O)N3CCCC3)ccc21)NCCc1ccccc1	17	+	3	-7	-4	8
CCCCC(=O)N(C)c1c(C)nc2ccc(C(=O)NCCOc3ccc(OC)cc3)cn12	7	i	-19	/	-4	1
COc1ccc(C(C)(C)C)cc1NC(=O)CCN1C(=O)NC(C)(C)C1=O	5	i	-3	-3	-4	4
Cc1cc2cc(CNC(=O)Nc3ccccc3)ccc2n1C	-1	i	3	5	-8	38*
CCOC(=O)C1=C(CC)Nc2ccccc2N=C1NC(=O)Nc1ccc(Cl)c(Cl)c1	-16	i	33*	62*	5	27
OC(CNCCC(c1ccccc1)c1ccccc1)COc1ccccc1 (stereo not drawn)	-15	i	31*	-9	-6	11
COc1cccc(C(=O)NCC(c2ccc3c(c2)OCO3)N2CCN(c3ccc(F)cc3)CC2)c1 (stereo not drawn)	-26	i	28*	-2	-7	-8
SMILES	CHRM1 PAM	Myeloid diff 2	M1 antag	ATG4B inh	M1 ag	SKN-1 inh
Cc1ccc(S(=O)(=O)Nc2ccc(NC(=O)c3c(F)c(F)c(F)c(F)c3F)cc2)cc1	-4	i	22	-8	24*	-6
NC(=O)CSc1nnc(-c2cccc(S(=O)(=O)N3CCCCC3)c2)o1	21	i	-17	0	-1	-9
Cc1c(NC(=S)NC(=O)c2cc3ccccc3o2)cccc1C(=O)O	15	i	-15	5	2	-1
Cc1nn(C(C)C(=O)NCCN2CCCCCC2)c(=O)c2nn(-c3ccccc3)c(C)c12 (stereo not drawn)	-21	i	58*	0	-5	-6
CC1(C)CC2(C)OC2C2(C1)N=NC(=Nc1ccccc1)O2 (stereo not drawn)	7	i	-6	/	-4	4
O=C(COc1ccccc1)NC(=S)Nc1cccc2c(O)cccc12	3	i	3	/	19*	33
CCCOc1ccccc1/C=C(\C#N)C(=O)Nc1cccc(C)n1	5	+	-11	0	-3	-7
CSc1nc(-c2ccco2)nn1C(=O)c1ccc(C)cc1	7	i	-13	6	-3	36*
Cc1ccc(C(=O)N[C@H](C(=O)Nc2sccc2C(N)=O)C(C)C)cc1	1	+	2	0	-2	-3
CS(=O)(=O)N1N=C(c2cccs2)CC1c1ccccc1O (stereo not drawn)	6	i	-1	-1	-13	41*
COc1ccc(S(=O)(=O)Nc2cccc3c2O[C@H](CN(C)C(=O)Nc2c(C)noc2C)[C@@H](C)CN([C@H](C)CO)C3=O)cc1	6	i	-13	-3	-2	4
CC(C)C[C@H]1CNC(=S)N1CC1CCN(CC2CCCC2)CC1	0	i	-2	/	-10	0
Cc1ccc(-n2c(P(C)(=O)O)nc3ccccc32)cc1	10	i	-2	-4	-8	-15
O=C(Cc1ccccc1[N+](=O)[O-])NNC(=O)c1cccs1	8	i	-11	-4	-1	6
Nc1ncnc2c1ncn2[C@@H]1O[C@H](CNS(=O)(=O)C2CC2)[C@@H](O)[C@H]1O	4	i	-5	-8	-2	6
CC12C(=O)N(Cc3ccccc3)C(=O)C1C1C=CC2C1 (stereo not drawn)	11	i	-2	11	-1	-4
COc1ccc(CNC(=O)C(C)Sc2ccc(S(=O)(=O)N3CCOCC3)cn2)cc1 (stereo not drawn)	0	i	4	4	-2	4
Cc1ccc(CN(C(=O)CNC(=O)c2cccs2)C(C(=O)NCC2CCCO2)c2ccccc2)cc1 (stereo not drawn)	-27	i	43*	-8	-1	1
Cc1ccc(C(=O)N2Cc3ccccc3CC2C(=O)O)cc1 (stereo not drawn)	3	i	5	-7	-1	10
COc1ccc(-c2ccc(/C=N/NC(=O)Cc3nnc(N)s3)o2)cc1Cl	-4	i	22	-8	-4	15
